# Reference: PubChem BioAssay (EPA / NIEHS)
# Several values for one entry are separate records, joined by “and”; a condition that tells them apart may be missing. Equal values may be shown once. Results filed as inconclusive are left out. Activity calls are given as the source filed them. How the source made its calls, unless noted: active means hit-call score of the fitted dose curve at least 0.9, where 1 is the maximum; inactive means score below 0.9.
# Legend:
# [1] = BSK_BT_PBMCCytotoxicity: PBMC Cytotoxicity Assessment in the BioMAP Diversity Plus: BT Assay (AID 2284225); details: primary human B cells with PBMC;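 further: PBMC viability measured by Alamar Blue dye reduction fluorescence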
# In short: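 Viability by Alamar Blue reduction (6 h, ex/em 546/580 nm) after 90 h culture of SEB/TSST-1-activated PBMC (20 ng/mL each) given compound 1 h before activation. DMSO served as baseline for curve fitting.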
# [2] = read-out: Secreted IgG (sIgG), gene 3500; test: BSK_BT_sIgG: BioMAP Diversity Plus: BT Assay for Secreted IgG (sIgG) Biomarker Activity (AID 2284226); details: primary human B cells with PBMC
# In short: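 ELISA quantitation of secreted IgG from human B cells co-cultured with PBMC, sampled 24 h post-dosing. Values fitted relative to DMSO vehicle as baseline, positive fitting direction.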
# [3] = BSK_BT_Bcell_Proliferation: Viability Assessment in the BioMAP Diversity Plus: BT Assay for B cell Proliferation (AID 2284227); details: primary human B cells with PBMC
# In short: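 Read-out is absorbance at 560 nm from sulforhodamine B staining of total protein, reflecting relative cell numbers in a human B cell and PBMC co-culture after 72 h of chemical exposure. Values were referenced to DMSO.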
# [4] = read-out: Interleukin 6 (IL6), IL6 (gene 3569); test: BSK_BT_xIL6: BioMAP Diversity Plus: BT Assay for Interleukin 6 (IL6) Biomarker Activity (AID 2284228); details: primary human B cells with PBMC
# In short: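 B cells and peripheral blood mononuclear cells (human primary co-culture) were dosed with chemical, and after 24 h IL-6 released into the medium was measured by Luminex xMAP. Responses were analysed as gain of signal over DMSO control.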
# [5] = read-out: Interleukin 17A (IL17A), IL17A (gene 3605); test: BSK_BT_xIL17A: BioMAP Diversity Plus: BT Assay for Interleukin 17A (IL17A) Biomarker Activity (AID 2284229); details: primary human B cells with PBMC
# In short: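 Secreted IL-17A was the measured endpoint, read by Luminex xMAP multiplex in supernatants of a human B cell/PBMC co-culture harvested 24 h after chemical dosing. Signal increase relative to DMSO defined activity.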
# [6] = read-out: Tumor necrosis factor (Homo sapiens) (UniProt P01375); test: BSK_BT_xTNFa: BioMAP Diversity Plus: BT Assay for Tumor necrosis factor alpha (TNF-alpha) Biomarker Activity (AID 2284230); details: primary human B cells with PBMC
# In short: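 Human primary co-culture of B cells and peripheral blood mononuclear cells; TNF-alpha in supernatant, 24 h post-dose, Luminex multiplex; DMSO = baseline.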
# [7] = read-out: Vascular cell adhesion molecule 1 (VCAM1), VCAM1 (gene 7412); test: BSK_MyoF_VCAM1: BioMAP Diversity Plus: MyoF Assay for Vascular cell adhesion molecule 1 (VCAM1) Biomarker Activity (AID 2284231); details: primary human lung fibroblasts
# In short: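 ELISA read-out of VCAM-1 on human lung fibroblasts 24 h after chemical treatment, with positive-direction curve fitting relative to DMSO controls. Parallel cultures were stained with sulforhodamine B for total protein to flag overt cytotoxicity.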
# [8] = TAMU_PeakParms_SingleDonor1434_Chronotropy: Texas A&M University (TAMU) 1.5-hr Human Induced Pluripotent Stem Cell (iPSC)-derived Cardiomyocytes Calcium (Ca+2) Flux Assay for Cardiotoxicity: Chronotropy (changes in peak frequency) (AID 2284217); details: actives raise or lower the signal
# In short: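 iPSC-CMs, donor 1434; 4 conc (0.2–100 uM), 0.5% v/v DMSO, 90 min, 37C/5% CO2; Ca2+ flux fluorescence → peak.freq.avg; peak.freq.avg = 0 dropped; bidirectional fit vs DMSO; EC05 POD.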
# [9] = CCTE_Mundy_HCI_Cortical_Synap_Neur_Matur_NeuriteSpotCountPerNeuriteLength: CCTE's Synaptogenesis and Neurite Maturation Assay in rat cortical cells for Neurite Spot Count per Neurite Length, Mundy Lab (AID 2284210)
# In short: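 Read-out: synaptophysin puncta counted along MAP2-stained neurites, normalised to neurite length, by automated high-content imaging. Rat cortical cells; AraC DIV 5; chemical dosing DIV 7; termination DIV 12. DMSO baseline.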
# [10] = CCTE_Mundy_HCI_Cortical_Synap_Neur_Matur_BPCount: CCTE's Synaptogenesis and Neurite Maturation Assay in rat cortical cells for Branch Point Count, Mundy Lab (AID 2284211)
# In short: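 HCI read-out of branch points from MAP2/synaptophysin/Hoechst immunofluorescence; rat cortical cultures, AraC DIV 5, dosing DIV 7, fixed DIV 12; fit in positive direction vs DMSO baseline.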
# [11] = CCTE_Mundy_HCI_Cortical_NOG_NeuriteCount: CCTE's Neurite Outgrowth Assay in rat cortical cells for Neurite Count, Mundy Lab (AID 2284212);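 further: cells fixed about two days after chemical exposure began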
# In short: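 Rat cortical primary cells; compound added 2 h post-plating, 1/10 dilution of working solution. Anti-betaIII-tubulin/AF488 ICC; ArrayScan neurite count vs DMSO.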
# [12] = CCTE_Mundy_HCI_Cortical_NOG_NeuriteLength: CCTE's Neurite Outgrowth Assay in rat cortical cells for Neurite Length, Mundy Lab (AID 2284213)
# In short: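 First, rat primary cortical cells were plated and, 2 h later, given test chemical as a 1/10 dilution. Finally, βIII-tubulin immunostaining enabled automated imaging of neurite length.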
# [13] = CCTE_Mundy_HCI_Cortical_Synap_Neur_Matur_NeuriteLength: CCTE's Synaptogenesis and Neurite Maturation Assay in rat cortical cells for Neurite Length, Mundy Lab (AID 2284214)
# In short: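 Neurite length quantified by automated high-content imaging of MAP2, synaptophysin and Hoechst staining. Rat cortical cells received chemical from DIV 7 to DIV 12 […], glial growth arrested by AraC at DIV 5; DMSO baseline.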
# [14] = CCTE_Mundy_HCI_Cortical_Synap_Neur_Matur_NeuriteSpotCountPerNeuron: CCTE's Synaptogenesis and Neurite Maturation Assay in rat cortical cells for Neurite Spot Count per Neuron Count, Mundy Lab (AID 2284215)
# In short: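 Rat cortical primary cultures; AraC DIV 5 to arrest glia; dosing + media change DIV 7; fixed DIV 12. Anti-MAP2/anti-synaptophysin, Hoechst nuclei; HCI puncta count per neuron, positive fitting direction vs DMSO.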
# [15] = CCTE_Mundy_HCI_Cortical_Synap_Neur_Matur_SynapseCount: CCTE's Synaptogenesis and Neurite Maturation Assay in rat cortical cells for Synapse Count, Mundy Lab (AID 2284218)
# In short: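 High-content imaging of synaptophysin puncta per MAP2-positive neuron (Hoechst nuclei) in rat cortical cells exposed DIV 7–12 after glial arrest with AraC at DIV 5; decrease relative to DMSO scored.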
# [16] = CCTE_Mundy_HCI_Cortical_Synap_Neur_Matur_NeuriteCount: CCTE's Synaptogenesis and Neurite Maturation Assay in rat cortical cells for Neurite Count, Mundy Lab (AID 2284222);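 further: exposure from day 7 to day 12 in vitro with readout at day 12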
# In short: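 Primary rat cortical cells were plated, treated with AraC at DIV 5, then exposed to chemicals from DIV 7 through DIV 12. After fixation and immunostaining for MAP2 and synaptophysin, imaging quantified neurites, with DMSO as the negative control.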
# [17] = CCTE_Mundy_HCI_Cortical_Synap_Neur_Matur_CellBodySpotCount: CCTE's Synaptogenesis and Neurite Maturation Assay in rat cortical cells for Cell Body Spot Count, Mundy Lab (AID 2284223)
# In short: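 Rat cortical neurons; AraC @ DIV 5; dose + media change DIV 7; fix DIV 12; anti-MAP2/anti-synaptophysin IF, Hoechst; HCI count of soma synaptophysin puncta/neuron; DMSO = negative control.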
# [18] = CCTE_Mundy_HCI_hNP1_Pro_ResponderAvgInten: CCTE's Proliferation Assay in human neuroprogenitor cells, Mundy Lab (AID 2284224; active means hit-call score of the fitted dose curve at least 0.9, where 1 is the maximum;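 further: human neural progenitor cells hNP1 derived from WA09 embryonic stem cells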)
# In short: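 Proliferation read as average intensity of BrdU-positive cells, imaged at 26.25 h post-dosing: chemical exposure started after 40–44 h culture, BrdU during final 4 h, paraformaldehyde fixation. Positive-direction fit relative to DMSO.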
# [19] = IUF_NPC1a_proliferation_area_72hr: Leibniz Research Institute for Environmental Medicine (IUF) 72-hour Neural Progenitor Cell Proliferation Area Assay (NPC1a) (AID 2284208)
# In short: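 Spheres of 0.3 mm are plated singly in growth-factor medium and exposed from day 0. After three days at 37C and 5% CO2, sphere area is measured by phase contrast imaging, with activity referenced to DMSO.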
# [20] = IUF_NPC1_viability_72hr: Viability Assessment at 72 hours in the Leibniz Research Institute for Environmental Medicine (IUF) Neural Progenitor Cell Proliferation Assay (NPC1) (AID 2284209)
# In short: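 Viability was measured by resazurin-to-resorufin fluorescence (alamar blue) after 72 h of continuous exposure without compound renewal. Each well held one hNPC sphere (gestational week 16-19 fetal cortex, 0.25-0.35 mm) cultured in EGF/FGF proliferation medium at 37C and pH 7.2-7.6.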
# Chain of Tumor necrosis factor (Homo sapiens) (P01375 whole entry, looked up): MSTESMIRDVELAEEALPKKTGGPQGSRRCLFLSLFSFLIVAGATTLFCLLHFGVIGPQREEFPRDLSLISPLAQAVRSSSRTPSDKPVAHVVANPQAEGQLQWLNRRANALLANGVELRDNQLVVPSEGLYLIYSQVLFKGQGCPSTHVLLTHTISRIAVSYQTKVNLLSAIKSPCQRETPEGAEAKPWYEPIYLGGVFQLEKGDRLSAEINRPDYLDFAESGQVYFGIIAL
smiles,measurement,setting,value
c1ccc(-c2ccccn2)nc1,outcome,[1],inactive
same,AC50,[2],20 µM (active)
same,outcome,[3],inactive
same,outcome,[4],inactive
same,outcome,[5],inactive
same,outcome,[6],inactive
same,outcome,[7],inactive
C=CCOc1c(Br)cc(Br)cc1Br,outcome,[1],inactive
same,outcome,[2],inactive
same,outcome,[3],inactive
same,outcome,[4],inactive
same,outcome,[5],inactive
same,outcome,[6],inactive
same,AC50,[7],23.7 µM (active)
O=C(Nc1ccccc1SSc1ccccc1NC(=O)c1ccccc1)c1ccccc1,AC50,[1],6.24 µM (active)
same,AC50,[2],4.59 µM (active)
same,AC50,[3],5.95 µM (active)
same,AC50,[4],13.2 µM (active)
same,AC50,[5],5.93 µM (active)
same,AC50,[6],11.7 µM (active)
same,outcome,[7],inactive
C#CC1(O)CC[C@H]2[C@@H]3CCC4=CCCC[C@@H]4[C@H]3CC[C@@]21C (stereo partly drawn),AC50,[1],34.3 µM (active)
same,AC50,[2],10.7 µM (active)
same,AC50,[3],30.1 µM (active)
same,AC50,[4],28.1 µM (active)
same,AC50,[5],14.5 µM (active)
same,AC50,[6],34.2 µM (active)
same,AC50,[7],33.1 µM (active)
COc1ccc2nc(N)sc2c1,outcome,[1],inactive
same,outcome,[2],inactive
same,outcome,[3],inactive
same,outcome,[4],inactive
same,outcome,[5],inactive
same,outcome,[6],inactive
same,outcome,[7],inactive
c1ccc2c(c1)ccc1cc3c(ccc4ccccc43)cc12,AC50,[8],50 µM (active)
same,outcome,[1],inactive
same,outcome,[2],inactive
same,outcome,[3],inactive
same,AC50,[4],3.57 µM (active) and 15 nM (active)
same,outcome,[5],inactive
same,outcome,[6],inactive
same,outcome,[7],inactive
CC1OC1C1CCC2(C)OC2C1 (stereo not drawn),outcome,[1],inactive
same,outcome,[2],inactive
same,outcome,[3],inactive
same,outcome,[4],inactive
same,outcome,[5],inactive
same,outcome,[6],inactive
same,outcome,[7],inactive
N[C@H]1C(O)O[C@H](CO)[C@H](O)[C@@H]1O (stereo partly drawn),outcome,[9],inactive
same,outcome,[10],inactive
same,outcome,[11],inactive
same,outcome,[12],inactive
same,outcome,[13],inactive
same,outcome,[14],inactive
same,outcome,[15],inactive
same,outcome,[16],inactive
same,outcome,[17],inactive
same,outcome,[18],inactive
C=CC(=O)OCC(Br)CBr (stereo not drawn),AC50,[1],20.5 µM (active)
same,AC50,[2],7.95 µM (active)
same,AC50,[3],20 µM (active)
same,AC50,[4],12.9 µM (active)
same,AC50,[5],7.7 µM (active)
same,AC50,[6],28.1 µM (active)
same,AC50,[7],20 µM (active)
CC1(C)S[C@@H]2[C@H](NC(=O)COc3ccccc3)C(=O)N2[C@H]1C(=O)O,outcome,[19],inactive
same,outcome,[20],inactive
same,outcome,[9],inactive
same,outcome,[10],inactive
same,outcome,[11],inactive
same,outcome,[12],inactive
same,outcome,[13],inactive
same,outcome,[14],inactive
same,outcome,[15],inactive
same,outcome,[16],inactive
same,outcome,[17],inactive
CCCCCCCCc1ccc(Nc2ccc(CCCCCCCC)cc2)cc1,outcome,[1],inactive
same,outcome,[2],inactive
same,outcome,[3],inactive
same,outcome,[4],inactive
same,outcome,[5],inactive
same,outcome,[6],inactive
same,outcome,[7],inactive
CCCCNc1ccc(NCCCC)c2c1C(=O)c1ccccc1C2=O,outcome,[1],inactive
same,outcome,[2],inactive
same,outcome,[3],inactive
same,outcome,[4],inactive
same,outcome,[5],inactive
same,outcome,[6],inactive
same,outcome,[7],inactive
O=c1c2ccccc2oc2ccccc12,outcome,[1],inactive
same,AC50,[2],11.7 µM (active)
same,outcome,[3],inactive
same,outcome,[4],inactive
same,outcome,[5],inactive
same,outcome,[6],inactive
same,outcome,[7],inactive
O=Nc1ccc(O)cc1,outcome,[1],inactive
same,outcome,[2],inactive
same,outcome,[3],inactive
same,outcome,[4],inactive
same,outcome,[5],inactive
same,outcome,[6],inactive
same,outcome,[7],inactive
CCCCCCCCCCCCCCCC[N+](C)(C)CC,AC50,[1],6.46 µM (active)
same,AC50,[2],0.0956 µM (active)
same,AC50,[3],1.81 µM (active)
same,AC50,[4],13.4 µM (active)
same,AC50,[5],1.63 µM (active)
same,AC50,[6],12 µM (active)
same,AC50,[7],1.71 µM (active)
